Screening data (PubChem BioAssay)
CYP2C19 activ – cytochrome P450 2C19 (human) activation; P33261; recombinant CYP2C19, luciferin-H EGE luminescence; active compounds read high; 0 = fully inhibited enzyme, 1 = untreated enzyme; activation factor at 5 µM; 96,000 tested, under 10 active; AID 1025;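 active = activation factor of at least 2 at 5 µM in the primary screen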
Target sequence (P33261 whole entry, looked up): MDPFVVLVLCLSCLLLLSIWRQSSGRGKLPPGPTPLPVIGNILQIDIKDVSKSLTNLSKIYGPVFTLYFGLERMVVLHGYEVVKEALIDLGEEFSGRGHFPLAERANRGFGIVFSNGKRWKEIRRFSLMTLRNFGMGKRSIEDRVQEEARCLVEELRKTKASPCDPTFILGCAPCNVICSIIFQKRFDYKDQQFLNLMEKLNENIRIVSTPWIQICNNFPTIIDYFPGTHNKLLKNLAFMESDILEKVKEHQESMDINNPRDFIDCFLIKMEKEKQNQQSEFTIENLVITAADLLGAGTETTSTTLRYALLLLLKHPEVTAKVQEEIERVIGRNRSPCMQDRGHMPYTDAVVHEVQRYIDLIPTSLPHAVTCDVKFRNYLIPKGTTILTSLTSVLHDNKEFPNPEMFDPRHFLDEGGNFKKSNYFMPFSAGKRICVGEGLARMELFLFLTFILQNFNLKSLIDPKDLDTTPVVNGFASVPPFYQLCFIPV
CYP2C9 inh – human CYP2C9 inhibition; inhibition, % at 5 µM; P11712; CYP2C9 Supersomes, luciferin-H conversion, luminescence; actives 20% (n = 96,000); AID 777;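 active = blocking of liver enzyme CYP2C9 beyond about 50% at 5 µM, limit read from the data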
Pyk2 oligo antag – antagonists of human Pyk2 oligomerization; AID 1347419; actives 0.83% (n = 99,000); z-score (the deposit names both 25 µM and 10 µM); Q293 cells, Pyk2 FERM NanoBiT luminescence; active compounds read low; Q14289;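 active = Z-score of -3 or lower, scaled per plate to the spread of control and sample wells; inactive = z-score above -3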;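 note: negative z-score means lost luminescence so less FERM oligomerization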
CYP2C9 activ – activators of human CYP2C9; P11712; recombinant CYP2C9, luciferin-H conversion, luminescence; active compounds read high; factor 1 = untreated enzyme, 0 = blocked; activation factor at 5 µM; actives 1.4% (n = 96,000); AID 1024;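 active = activation factor of 2 or more for CYP2C9 at a 5 µM dose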
CYP2C19 inhib – blocks human cytochrome P450 2C19; actives 21% (n = 96,000); AID 778; CYP2C19 Supersomes, luciferin-H EGE luminescence, 30 min; P33261; inhibition, % at 5 µM;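 active = CYP2C19 inhibition above a set limit at 5 µM in the primary screen, cut at about 50% in these data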
Each line names hits and unclear results; the compound was inactive in the other large screens. Shown are actives, neighbours in structure and some others; about 28% of the full set was active somewhere.

CCCCN(CCCC)C(=O)c1nsnc1-c1ccccc1O	none
CCOc1ccc(NC(=O)CSc2nnc(C34CC5CC(CC(C5)C3)C4)n2C)cc1	none
COc1cc(CNCCO)ccc1OC1CCCC1	none
CCCNC(=O)c1c(N)n(-c2cc(OC)cc(OC)c2)c2nc3ccccc3nc12	CYP2C9 inh 70
CCCCNCCCOc1cccc(Cl)c1Cl	none
Cc1cccc2cc(CN(Cc3nnnn3C3CCCCC3)C3CCCC3)c3nnnn3c12	none (no result: CYP2C19 activ, CYP2C9 inh, CYP2C9 activ, CYP2C19 inhib)
N#C/C(=C\C1CC2C=CC1C2)c1nc2ccccc2[nH]1 (stereo unspecified)	none
Cc1cc(OCCCCN2C(=O)NC(C)(C)C2=O)cc(C)c1Cl	CYP2C19 inhib 76.3
O=C1C2C(C(=O)N1/N=C/c1cc(Br)cc([N+](=O)[O-])c1O)C1C=CC2C12CC2 (stereo unspecified)	none
COc1ccccc1NS(=O)(=O)c1ccc(Br)s1	CYP2C19 inhib 92
CCn1ncc(C2=NOC(C(=O)NCc3ccccc3)C2)c1C (stereo unspecified)	CYP2C19 inhib 56.9
Cn1c(CNc2ccc(Cl)cc2)nnc1SCc1ccccc1	CYP2C9 inh 57
Cc1csc(NC(=O)C2CCCN(S(=O)(=O)c3ccc(Br)s3)C2)n1 (stereo unspecified)	CYP2C9 inh 93.9, CYP2C19 inhib 92.3
CC(C)Cn1c(N)c(S(=O)(=O)c2cccs2)c2nc3ccccc3nc21	CYP2C9 inh 65
O=C(c1cccs1)N(CC1CCCO1)c1nc(-c2ccccc2)cs1 (stereo unspecified)	CYP2C9 inh 89, CYP2C19 inhib 95
O=C([C@H](Cc1ccccc1)NS(=O)(=O)c1ccc(Cl)cc1)N1CC[C@@]2(O)CCCC[C@H]2C1	none
Cc1ccc(S(=O)(=O)N/N=C2/CC(c3ccccc3)Oc3ccccc32)cc1 (stereo unspecified)	CYP2C9 inh 80
CC(C)C(=O)NC(c1ccccc1Cl)c1c(O)ccc2ccccc12 (stereo unspecified)	Pyk2 oligo antag -3.8
C=CCn1c(O)c(C2=c3ccccc3=NC2=O)s/c1=N/c1nccs1	CYP2C9 inh 61.0 (no result: Pyk2 oligo antag)
CN1CSC2=C(C#N)C(c3cccc(OCc4ccccc4)c3)CC(=O)N2C1 (stereo unspecified)	CYP2C9 inh 83.5 (no result: Pyk2 oligo antag)
O=C(CN1CCc2ccccc21)NC(=O)NCc1ccco1	none
O=C1CCC2(C(=O)O)Sc3ccccc3N12 (stereo unspecified)	none
CCn1c(CCNC(=O)c2cccs2)nnc1SCC(=O)NC1CCCCC1	none
COc1ccc(CN2CC(C(=O)NCc3ccccn3)CC2=O)cc1 (stereo unspecified)	none
CC(C)(C)OC(=O)N1CC=C2C(C#N)=C(N)C(C#N)(C#N)C(c3cccs3)C2C1 (stereo unspecified)	CYP2C9 inh 60
CC(C)CCNC(=O)C1CCCN1C(=O)NC1CCCCC1 (stereo unspecified)	none (no result: CYP2C19 activ, CYP2C9 inh, CYP2C9 activ, CYP2C19 inhib)
Cc1ccnc(N2CCC(C(=O)Nc3ccc(Oc4ccccc4)cc3)CC2)n1	none
O=C(O)CSc1nnc(CNc2ccc(Cl)cc2)n1Cc1ccccc1	none
Cc1cc(Cl)cc(C)c1OCCCCn1ccnc1	CYP2C9 inh 96, CYP2C19 inhib 100
COc1cccc(NC(=O)c2cn(C)c(=O)c3cc(OC)c(OC)cc23)c1	none
Cc1ccc(C2(C)NC(=O)N(CCOc3ccccc3)C2=O)cc1 (stereo unspecified)	CYP2C19 inhib 76.9
Cc1ccc(C)c2[nH]c(=O)c(CCNC(=O)c3ccc4c(c3)OCO4)cc12	none
CCC(C)NC(=O)C1c2cc(OC)c(OC)cc2C(=O)N(C)C1c1cccs1 (stereo unspecified)	none
CC(NC(=O)CN(C1CCCCC1)S(C)(=O)=O)c1ccccc1 (stereo unspecified)	none (no result: CYP2C19 activ, CYP2C9 inh, CYP2C9 activ, CYP2C19 inhib)
Cc1cccc(NC(=O)CSc2nnc([C@@H](N)Cc3ccccc3)o2)c1C	CYP2C19 inhib 69.9
CN(C)CCN1C(=O)c2oc3ccc(Cl)cc3c(=O)c2C1c1cccc(Br)c1 (stereo unspecified)	none
COc1ccc(CCNc2ncnc3c2oc2ccccc23)cc1OC	CYP2C19 inhib 57
Cc1ccc(CNC(=O)C23CN(Cc4ccccc4)CC2C(c2cccc([N+](=O)[O-])c2)=NO3)cc1 (stereo unspecified)	CYP2C9 inh 61, CYP2C19 inhib 88 (no result: Pyk2 oligo antag)
CC1=C(C)CS(=O)N(c2ccc(S(N)(=O)=O)cc2)C1 (stereo unspecified)	CYP2C9 activ 2.4
C/C(N)=C(/C#N)C(=O)CSc1nnc(Nc2c(C)cccc2C)s1	CYP2C9 inh 69, CYP2C19 inhib 72
Cc1cc(=O)oc(C)c1C(=O)NCCNC(=O)c1c(C)cc(=O)oc1C	none
Cc1cc(N2CCN(c3ccccc3)CC2)nc(-c2ccccc2O)n1	none
CC1CCN(C(=O)CSc2nc3c(cnn3-c3ccc(Cl)cc3)c(=O)[nH]2)CC1	CYP2C9 inh 55 (no result: Pyk2 oligo antag)
CCOC(=O)N1CCN(C(=O)CS(=O)(=O)c2cn(Cc3cccc(F)c3)c3ccccc23)CC1	none
O=C1OC(/C=C/c2ccc(Cl)cc2)=NC/1=C/c1ccco1	none (no result: CYP2C19 activ, CYP2C9 inh, CYP2C9 activ, CYP2C19 inhib)
O=c1nc(-c2ccccc2)cc(C(F)(F)F)[nH]1	CYP2C9 inh 51.4
Fc1cccc(Nc2cc(-n3cccn3)ncn2)c1	none (no result: CYP2C19 activ, CYP2C9 inh, CYP2C9 activ, CYP2C19 inhib)
Cn1cccc1C(C(=O)NC1CCCCC1)N(C(=O)Cc1cccs1)C1CC1 (stereo unspecified)	CYP2C19 inhib 92
CC(=O)NC1(C(F)(F)F)C(=O)Nc2c1c(=O)n(C)c(=O)n2C (stereo unspecified)	none
COc1ccc(CNC(C)C2COc3ccccc3O2)c(OC)c1 (stereo unspecified)	CYP2C19 inhib 87.0
CCOC(=O)c1cnc2sc3c(n2c1=O)CCCC3	none
CC(=O)NC(c1cccc([N+](=O)[O-])c1)c1c(OC(C)=O)ccc2ccccc12 (stereo unspecified)	none (no result: CYP2C19 activ, CYP2C9 inh, CYP2C9 activ, CYP2C19 inhib)
c1nc2nc3c(c(N4CCOCC4)n2n1)CCCC3	none
CCCn1c(=O)c(C(=O)Nc2cnccn2)c(O)c2ccccc21	none (no result: Pyk2 oligo antag)
COc1cccc(/C=N/NC(=O)C(=O)N2CCCC2)c1OC	none
COc1cccc(-c2nc(CS(=O)CC(=O)NC3CCCC3)c(C)o2)c1 (stereo unspecified)	CYP2C9 inh 57 (no result: Pyk2 oligo antag)
O=C1CN(C(=O)CCCc2c[nH]c3ccccc23)c2ccccc2N1	CYP2C19 inhib 50
CCOC(=O)c1ccc(NC(=O)C2=C(C)Nc3nc(CCCO)nn3C2c2cccc(C)c2)cc1 (stereo unspecified)	none (no result: Pyk2 oligo antag)
COc1ccccc1N(CC(O)CN1C(=O)NC(C)(C)C1=O)S(=O)(=O)c1ccc(C)cc1 (stereo unspecified)	CYP2C9 inh 60, CYP2C19 inhib 94
OC1(C2(O)CC(c3ccccc3)ON2)CCCCC1 (stereo unspecified)	CYP2C19 inhib 77
CC1CC(C)CN(c2ccc(-n3cnnn3)cc2[N+](=O)[O-])C1 (stereo unspecified)	CYP2C19 inhib 64
C(=C\CSc1nnnn1-c1ccccc1)/CSc1nnnn1-c1ccccc1	none
COc1ccc(S(=O)(=O)N2CCCC(C(=O)N3CCOCC3)C2)cc1C (stereo unspecified)	CYP2C9 activ 2.2
O=C(NCc1cccs1)C(NS(=O)(=O)c1cccc2nsnc12)c1ccccc1 (stereo unspecified)	CYP2C9 inh 55.1
CCOc1ccc(N(CC)C(=O)COc2cc(=O)n(C)c3ccccc23)cc1	CYP2C9 inh 69.9 (no result: Pyk2 oligo antag)
O=C(Cn1cnc2c(nnn2-c2ccccc2)c1=O)NCc1ccco1	none (no result: Pyk2 oligo antag)
Cc1cc(NC(=O)CCC(=O)N(Cc2cccs2)C(C(=O)NC2CCCC2)c2ccncc2)no1 (stereo unspecified)	CYP2C9 inh 84.5, CYP2C19 inhib 68.6
